Results on 101 compounds are retold here after PubChem BioAssay AID652104 (National Center for Advancing Translational Sciences (NCATS), 2013).

In all, about 410,000 compounds went through this assay and about 7,200 (1.8%) were called active. Entries that show only a call come without a potency. Not shown: some 7% with an inconclusive outcome. The sample holds actives, similar compounds and a random draw of the others, so the mix is not that of the screen. Unmarked numbers belong to inactive results. Calls follow the shape of the dose curve; as a rule, active = well fitted activation curve with a large enough effect; inconclusive = small, poorly fitted or top-dose-only effect, or another doubt; inactive = no such curve, though single readings can be large or run the other way.
Potency is read from the fitted curve at half-maximal effect.

The experiment in a line: qHTS of TDP-43 Inhibitors. Also: nearly all actives have a fitted effect of over 50% in size. The settings on record: TDP-43 expressing yeast growth rescue, BacTiter-Glo, 24 h; series mostly up to 46.1 µM. Put shortly: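 Luminescence from BacTiter-Glo reports growth of TDP-43-expressing yeast after 24 hr at 30 deg C with compound. Cells were raffinose-pregrown to mid-log, then seeded in galactose medium at OD600=0.02.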
Regarding `O=C(Nc1ccc2nc(SCCOc3ccccc3)sc2c1)c1ccco1`, the Potency result was “inactive”.

Turning to `O=C(Nc1c2c(nn1-c1ccc(F)cc1)CS(=O)C2)C12CC3CC(CC(C3)C1)C2` (stereo unspecified), the Potency entry was “inactive”.

For `CCCn1c2ccccc2c2cnn(CC(=O)NCCCOC(C)C)c(=O)c21`, the Potency entry is “inactive”.

On to `COc1ccc(/C(N)=N/OC(=O)CCCc2ccccc2)cc1`, for which the Potency is 22.4 µM (active).

In the case of `CC(/C=C/c1ccco1)=N/NC(=O)C1COc2ccccc2O1` (stereo unspecified), the Potency entry is “inactive”.

For the compound `COc1ccc(-c2nc(CN3CCC(C(=O)NCCN(CC(C)C)CC(C)C)CC3)c(C)o2)cc1OC`, the Potency entry is “inactive”.

`Cc1ccc(S(=O)(=O)N2CCCc3cc(NS(=O)(=O)c4cc(C)ccc4C)ccc32)cc1`: the growth rescue (activation) is 0% [at 9.22 µM].

Regarding `CCN(c1ncnc2c1cnn2-c1ccc(C)cc1)C1CCCCC1`, the Potency entry was “inactive”.

`O=C(NC1Cc2ccccc2C1)c1cc(COc2cccc(C(F)(F)F)c2)on1`: the Potency entry is “inactive”.

As for `COc1ccc(C2(Nc3cccc(F)c3)C(=O)c3ccccc3C2=O)cc1`, the Potency entry was “inactive”.

Consider `O=C(COc1ccc2ccc(=O)oc2c1)NCC(O)c1ccccc1` (stereo unspecified), for which the Potency entry is “inactive”.

As to `CCn1c(=O)c2cc(C(=O)Nc3cccc(C(C)=O)c3)sc2c2ccccc21`, the Potency entry was “inactive”.

With `CCOC(=O)C1CCCN(C(=O)Cn2ncc3c(C)n(Cc4ccc(F)cc4)c(C)c3c2=O)C1` (stereo unspecified), the Potency entry was “inactive”.

Take `CCOC(=O)c1ccc(NC(=O)c2ncn(-c3ccccc3)n2)cc1`: the Potency result was “inactive”.

Take `O=C(CN1C(=O)COc2ccc(S(=O)(=O)N3CCCCCC3)cc21)N1CCN(c2cccc(C(F)(F)F)c2)CC1`: the Potency result is “inactive”.

As to `O=Cc1c(Cl)cccc1Cl`, the Potency entry is “inactive”.

Take `Cc1cccc(CC(=O)Nc2cccc(-c3cn4cccnc4n3)c2)c1`: the Potency entry is “inactive”.

Turning to `COc1ccc(Cl)cc1-c1cc(C(=O)Nc2cc(OC)c(OC)c(OC)c2)[nH]n1`, the Potency result is “inactive”.

Take `O=C(/C=C/c1cn(CC(O)CN2CCc3ccccc32)c2ccccc12)c1ccc(Br)cc1` (stereo unspecified): the Potency result was “inactive”.

Turning to `CC(C)c1ccc(CC(=O)N2CCC2(C)C(=O)NS(=O)(=O)c2ccc(C(C)(C)C)cc2)cc1` (stereo unspecified), the Potency is 22.4 µM (active).

Turning to `CCOC1CCCCC1NS(=O)(=O)c1ccc(Cl)cc1` (stereo unspecified), the Potency result was “inactive”.

For the compound `COc1cc2[nH]c(=O)n(Cc3ccc(C(=O)NCc4ccc(C)cc4)cc3)c(=O)c2cc1OC`, the Potency entry is “inactive”.

As for `Cc1cccc(NC(=O)c2cc3c(C)nn(-c4ccccc4)c3s2)c1`, the Potency is 35.5 µM (active).

Consider `CSc1ncc(C(=O)NCc2ccccc2Cl)c(C(F)(F)F)n1`, for which the Potency entry is “inactive”.

Regarding `O=C(NCc1ccc2c(c1)CCN2C(=O)c1ccccc1)c1ccccc1`, the Potency result was “inactive”.

As for `Cc1ccc(Nc2nc(-c3ccc(O)cc3O)cs2)nc1`, the Potency is 20 µM (active).

`CCOc1cc(/C=N/n2cnnc2)c(Br)cc1O`: the Potency entry was “inactive”.

With `CCCCN(C(=O)CSCC(=O)Nc1ccc(OC)cc1)c1c(N)n(CCC)c(=O)[nH]c1=O`, the Potency result is “inactive”.

As to `CC1COc2ccccc2N1S(=O)(=O)c1ccccc1` (stereo unspecified), the Potency result is “inactive”.

Turning to `Cc1ccccc1-n1nc(SCC(=O)O)sc1=S`, the Potency result is “inactive”.

In the case of `CN1CCN(C2(CNC(=O)COc3ccc(C(C)(C)C)cc3)CCCCC2)CC1`, the Potency result was “inactive”.

Turning to `COc1cc2nc(NCC(C)c3ccccc3)n3nc(-c4ccccc4)nc3c2cc1OC` (stereo unspecified), the Potency result was “inactive”.

With `CN(C)NC(=O)c1csnc1-c1c(Cl)cccc1Cl`, the Potency result is “inactive”.

On to `S=C(NCC1CCCO1)N1CCN(c2ccc(Cl)c(Cl)c2)CC1` (stereo unspecified), for which the Potency was 22.4 µM (active).

In the case of `O=C(Oc1ccc(C(=S)N2CCOCC2)cc1)c1ccc(F)cc1`, the Potency was 7.08 µM (active).

For the compound `CCOc1ccc(-n2nc3ccc(NC(=O)c4ccc(OC)c(Cl)c4)cc3n2)cc1`, the Potency result was “inactive”.

On to `CCCCOc1ccc(NC(=O)CSCC(=O)OCC)cc1`, for which the Potency was 12.6 µM (active).

In the case of `Cc1ccc2nc(N3CCN(c4cccc(Cl)c4)CC3)c3nnnn3c2c1`, the Potency entry is “inactive”.

For the compound `Cc1ccc(-n2ncc3c(Nc4cccc(C(=O)O)c4)ncnc32)cc1`, the Potency entry was “inactive”.

For the compound `O=C(Nc1ccc2c(c1)OCO2)c1sc2cc(Cl)ccc2c1Cl`, the Potency entry is “inactive”.

Turning to `O=C(CNC(=O)OCc1ccccc1)Oc1cc2oc(=O)cc(-c3ccccc3)c2cc1Cl`, the Potency is 7.08 µM (active).

With `CCOc1ccc(NC(=O)C2CCN(S(=O)(=O)c3cc(-c4noc(C)n4)ccc3C)CC2)cc1`, the Potency entry was “inactive”.

`CCCCc1ccc(NC(=O)NCc2cccnc2)cc1`: the Potency result is “inactive”.

For `CCOc1ccccc1Oc1cn[nH]c1-c1ccc(OC)cc1O`, the Potency is 22.4 µM (active).

On to `COc1ccc(Cl)cc1NC(=O)c1oc(C)nc1C`, for which the Potency entry was “inactive”.

Turning to `CCc1cc2c(NC(Cc3ccccc3)C(=O)O)ncnc2s1` (stereo unspecified), the Potency result is “inactive”.

In the case of `COc1ccccc1-c1cc2nc(NCc3cccc(Cl)c3)ccn2n1`, the Potency is 17.8 µM (active).

For `CCC1CCCCN1C(=O)Cn1c(=O)n(CCCCCC(=O)NCc2ccccc2)c(=O)c2sccc21` (stereo unspecified), the Potency result was “inactive”.

For `CCOCCc1nn2c(=O)cc(COC(=O)CNC(=O)c3ccc(C(C)(C)C)cc3)nc2s1`, the Potency result is “inactive”.

For the compound `COc1ccccc1CNC(=O)C(Cc1ccccc1)NS(=O)(=O)c1ccc2c(c1)oc(=O)n2C` (stereo unspecified), the Potency entry is “inactive”.

With `O=C1OC(C(=O)Nc2cccc(Br)c2)Cc2ccccc21` (stereo unspecified), the Potency result was “inactive”.

Regarding `CCSc1nnc(NC(=O)c2cc(=O)c3cc(C)c(C)cc3o2)s1`, the Potency result was “inactive”.

Turning to `COc1ccc(-c2onc(C)c2C)cc1S(=O)(=O)NCc1cccs1`, the Potency result is “inactive”.

`COc1cc(OC)cc(C(=O)Nc2cc3nn(-c4ccccc4)nc3cc2Cl)c1`: the Potency entry is “inactive”.

In the case of `CN(Cc1ccccc1)C(=O)c1cn(C)c2ccc(S(=O)(=O)N(C)C3CCCCC3)cc2c1=O`, the Potency result was “inactive”.

`COc1ccc(NC(=O)Cn2c(=O)cc(C)c3c(C)nn(-c4cccc(Cl)c4C)c32)cc1OC`: the Potency result was “inactive”.

As to `COC(=O)c1ccc(NC(=O)C23CC4CC(C2)CC(n2cnc(Cl)n2)(C4)C3)cc1`, the Potency is 25.1 µM (active).

Turning to `Cc1cccn2c(=O)c3cc(C(=O)NC(C)c4ccccc4)c(=N)n(CCCO)c3nc12` (stereo unspecified), the Potency entry is “inactive”.

With `CCC(=O)c1cc(F)ccc1OCC(=O)Nc1ccc2c(c1)OCCO2`, the Potency result is “inactive”.

On to `COc1ccccc1-c1nnc(NC(=O)c2ccc3ncsc3c2)o1`, for which the Potency was 11.2 µM (active).

As for `Cc1nnc(NCc2ccccc2)c2c1nnn2Cc1ccc(F)cc1`, the Potency entry is “inactive”.

`CCCCc1c(-c2ccc(Br)cc2)ncn1CCc1ccccc1OC`: the Potency result is “inactive”.

Regarding `COc1ccccc1-n1c(-c2ccc(C)cc2)cn2c3c(=O)n(C)c(=O)n(C)c3nc12`, the Potency entry was “inactive”.

On to `CCOC(=O)c1c(S(=O)(=O)N2CCCC(C(=O)NCc3cccc(C)c3)C2)c(C)n(C)c1C` (stereo unspecified), for which the Potency entry is “inactive”.

On to `O=C(c1ccc(N2CCOCC2)c([N+](=O)[O-])c1)N1CCN(S(=O)(=O)c2cccs2)CC1`, for which the Potency result was “inactive”.

With `COc1ccc(Cl)cc1NC(=O)c1cccc(N2C(=O)C3CC=CCC3C2=O)c1` (stereo unspecified), the Potency was 11.2 µM (active).

As to `CCCc1c(-c2ccccc2F)ncn1Cc1ccccc1OC`, the Potency entry is “inactive”.

`CCc1ccc(NC(=O)c2cc3c(=O)n(Cc4cccnc4)ccc3nc2C)cc1`: the Potency result was “inactive”.

On to `Cc1nc(NC(=O)C2CCCCC2)sc1C`, for which the Potency is 12.6 µM (active).

As to `COc1cccc(N2C(=O)CC(N3CCc4ccccc4C3)C2=O)c1` (stereo unspecified), the Potency was 17.8 µM (active).

With `Cc1nc(Cl)cc(N/N=C/c2ccccc2)n1`, the Potency was 7.94 µM (active).

`Cc1ccc(CSc2nc3cccnc3n2Cc2ccc(C(=O)NC3CC3)cc2)cc1`: the Potency entry is “inactive”.

As to `Cc1ccc(C(=O)COC(=O)C(Cc2c[nH]c3ccccc23)NC(=O)c2ccc(Br)cc2)cc1` (stereo unspecified), the Potency entry was “inactive”.

With `O=C(CCOc1ccccc1)N(Cc1cccnc1)c1nc2ccc(Cl)cc2s1`, the Potency entry is “inactive”.

Take `O=C(c1cccc(Cl)c1)N1CCN(CCc2ccncc2)CC1`: the Potency entry was “inactive”.

In the case of `CCc1ccc(C2CC(=O)c3c([nH]c(C(=O)OCc4ccc(C)cc4)c3C)C2)cc1` (stereo unspecified), the Potency result was “inactive”.

With `Cc1nnc(N2CCC(C(=O)Nc3ccc(F)cc3)CC2)c2nn(-c3ccc(Cl)cc3)c(C)c12`, the Potency entry is “inactive”.

Regarding `O=C(Nc1ccc(C(=O)OCc2cc(=O)n3nc(C4CC4)sc3n2)cc1)c1ccc(F)cc1`, the Potency result was “inactive”.

On to `CCn1cc(C(=O)N2CCN(c3cc(Cl)ccc3C)CC2)c(=O)c2cc(S(=O)(=O)N3CCCC3)ccc21`, for which the Potency entry was “inactive”.

As for `CCOc1cc(/C=N/O)cc(Br)c1OC`, the Potency is 11.2 µM (active).

For the compound `CC(C)(C)NC(=O)NC(=O)COC(=O)Cc1c(F)cccc1Cl`, the Potency result was “inactive”.

On to `Cc1cc(C)cc(NC(=O)CCCc2nc(-c3ccccc3Cl)no2)c1`, for which the Potency result is “inactive”.

As to `COc1ccc(C2CC(=O)C=C(NCC3CCCO3)C2)cc1` (stereo unspecified), the Potency result is “inactive”.

Consider `Cc1ccc(CNC(=O)c2c(O)nc3c(C)cccn3c2=O)cc1`, for which the Potency result was “inactive”.

Take `CCN1CCN(C(=O)CN(C)S(=O)(=O)c2ccc3ccccc3c2)CC1`: the Potency entry was “inactive”.

On to `O=C1CC(c2cccc(Br)c2)C2=C(CCCC2=O)N1` (stereo unspecified), for which the Potency result was “inactive”.

Regarding `O=C(O)c1ccccc1CSc1nc2ccccc2s1`, the Potency is 12.6 µM (active).

As for `O=C(O)c1ccc(CSc2nc3cccnc3n2Cc2cccc(F)c2)cc1`, the Potency entry is “inactive”.

As for `Cc1ccc2nc3c(cc(C(=O)NC4CCCCC4)c(=N)n3C(C)C)c(=O)n2c1`, the Potency entry was “inactive”.

With `Cc1ccc(C)c(N2CCN(C(=O)C3CCC(CNS(=O)(=O)c4cccs4)CC3)CC2)c1` (stereo unspecified), the Potency result was “inactive”.

Regarding `O=S(=O)(Cc1ccc(Cl)cc1Cl)c1ccc(Cl)cc1`, the Potency result was “inactive”.

Turning to `Cc1c(Cl)cccc1NC(=O)C1CCCN(c2ncnc3onc(C)c23)C1` (stereo unspecified), the Potency result is “inactive”.

On to `Cc1sc2ncnc(N3CCC(C(=O)Nc4ccc(F)cc4Cl)CC3)c2c1C`, for which the Potency is 15.8 µM (active).

As to `Cc1ccc(-c2nnc(SCc3ccccc3C)o2)cc1`, the Potency entry was “inactive”.

Regarding `Cc1ccc(-c2ccc(/C=C(\C#N)C(N)=S)o2)c([N+](=O)[O-])c1`, the Potency is 22.4 µM (active).

As for `CCC(C(=O)Nc1cc(OC)ccc1OC)n1c(=O)c(C(F)(F)F)nc2ccccc21` (stereo unspecified), the Potency entry was “inactive”.

As for `CC1CCN(c2ccc(S(=O)(=O)Nc3cc(C(=O)O)cc(C(=O)O)c3)cc2[N+](=O)[O-])CC1`, the Potency result is “inactive”.

Turning to `O=c1[nH]snc1-c1c(Cl)cccc1Cl`, the Potency is 17.8 µM (active).

As to `COc1ccc(-c2csc(C(O)c3cccc(Cl)c3)n2)cn1` (stereo unspecified), the Potency was 25.1 µM (active).

Take `Cc1ccc(CN2CC(N3CCC(Cc4ccccc4)CC3)CS2(=O)=O)cc1` (stereo unspecified): the Potency result is “inactive”.

Turning to `O=C(CSc1nc2c(c(=O)[nH]1)CN(Cc1ccc(F)cc1)CC2)Nc1ccccc1Cl`, the Potency result was “inactive”.
